Test results: ChEMBL document CHEMBL3988442, “University of Dundee, Small-Polar-MMV Screening Library” (2021)
The whole screen tested about 48,000 compounds, of which about 13,000 (27%) showed an effect of 50% or more. Some of the results follow.

The compounds below were run on Wolbachia pipientis (assay: Anti-Wolbachia Cell-Based Screen). Settings: 5 µM.
Assay type: functional
Parameters: scale not given: in the data most compounds retested in dose-response had high values

Row | SMILES | Percent Effect [%]
1 | CCc1c(C)nc2cc(C3CCN(Cc4ccncc4C)C3)nn2c1O (stereo not drawn) | 81.51
2 | CCc1nc(N2CCN(c3ncccc3C#N)CC2)c2cnn(C)c2n1 | -1.782
3 | CN(Cc1cc(C2CC2)[nH]n1)C(=O)C(c1cccnc1)N1CCCC1 (stereo not drawn) | 5.078
4 | CCC(CO)N(Cc1ccccn1)C(=O)c1ccc(CSC)o1 (stereo not drawn) | 18.24
5 | O=S(=O)(c1ccc2c(c1)OCCO2)N1CCc2ccccc2C1 | 119.9
6 | CCN1CCC2(CN(C(=O)N(C)C)CC23CCN(CC2CC2)CC3)C1=O.O=C(O)C(F)(F)F (stereo not drawn) | -42.34
7 | N#CCCN1CC(O)CN(C(=O)c2cccc(C(F)(F)F)c2)CC1=O (stereo not drawn) | 98.63
8 | Cc1ccc(S(=O)(=O)NC(=O)c2cccc(OCC(N)=O)c2)s1 | -0.7122
9 | Cc1cc(C[S+]([O-])CC(=O)NCc2cccc(Cl)c2)no1 (stereo not drawn) | 98
10 | CC(C)N1CCC(CC(=O)N2CCC(C(O)c3nccn3C)CC2)CC1 (stereo not drawn) | 112.6
11 | CC(C)CC(C)NC1CCN(c2ccc(-c3cscn3)cc2)CC1 (stereo not drawn) | 3.924
12 | CCC(C)(CC(=O)OC)NCc1noc(C)n1 (stereo not drawn) | -21.8
13 | C[C@@H]1CN(C(=O)CSc2nncn2C)C[C@@]1(O)C1CC1 | -9.811
14 | CCN1CCN(C(=O)c2cnc3c(cnn3C3CCCC3)c2)CC1 | 83.11
15 | Cc1nc2c(c(N3CCC4(CCCNC4=O)C3)n1)CCC2 (stereo not drawn) | 3.026
16 | COc1ccc(-c2ccc(C(=O)NS(C)(=O)=O)c(F)c2)cc1 | -4.531
17 | N#Cc1cccc(CN2C[C@@H](NC(=O)C3CC3)[C@H]3OCCC[C@H]32)c1 | 101.9
18 | Cc1cc(C)n(CC(C)CNC(=O)N(C)Cc2ccco2)n1 (stereo not drawn) | 23.18
19 | Cc1cccc(C(C(=O)NCCCc2nnc3ccccn23)N(C)C)c1 (stereo not drawn) | -0.5328
20 | CC(C)(C)c1cn2c(n1)C(CNCc1ccccn1)CCC2 (stereo not drawn) | 10.69
21 | O=C1CC(N(C(=O)c2ccccc2Br)C2CC2)C(=O)N1 (stereo not drawn) | -20.12
22 | Cc1ccoc1C(=O)N1CC[C@@]2(C[C@H](NS(C)(=O)=O)CCO2)C1 | -10.72
23 | COc1ccc(-c2nccn2C[C@@H]2CCCN3CCCC[C@H]23)cc1 | -24.08
24 | CC(C)c1cc(CN(C)C(=O)C(C)N2CCc3ccccc3C2)no1 (stereo not drawn) | 103.9

Row | SMILES | Percent Effect [%]
25 | N#Cc1ccc(N2CCCN(CC(=O)N3CCOCC3)CC2)cc1 | -7.861
26 | CC(=O)Cn1cc(C#N)c(=O)c2cc(Br)ccc21 | -39.25
27 | NC(=O)[C@H]1CCCN(c2nccc(-c3c[nH]nc3-c3cccnc3)n2)C1 | 113.5
28 | CNC(=O)c1nc(CN2CCOC(CCCC(C)C)C2)no1 (stereo not drawn) | 2.803
29 | Cc1noc(CCCC(=O)NC(C)c2cccnc2)n1 (stereo not drawn) | -10.11
30 | CC(O)CN1CCC(CN(C)Cc2ccc(C(N)=O)cc2)CC1 (stereo not drawn) | 3.378
31 | O=C(NC[C@]1(O)CN(Cc2ncccc2F)C[C@H]1O)c1cc[nH]n1 | 112.1
32 | CCOCC1CN(C)Cc2cnn(CC3CCCC3)c21.O=C(O)C(F)(F)F.O=C(O)C(F)(F)F (stereo not drawn) | 4.173
33 | COc1ccc2nc(C)c(C(=O)NCCN3CCS(=O)(=O)CC3)cc2c1 | 7.609
34 | Cc1cnn(CC2CN(Cc3nnc(C4CC4)o3)CCO2)c1 (stereo not drawn) | -1.438
35 | CCC(C)C(=O)NCc1ccn(-c2ccc(F)cc2)n1 (stereo not drawn) | -3.834
36 | O=C(CCNC(=O)c1sccc1-c1ccccc1)NC1CCS(=O)(=O)C1 (stereo not drawn) | 26.53
37 | OCC1CCCCN1CCCNCc1cc(O)c2cc(F)ccc2n1 (stereo not drawn) | 13.42
38 | O=C(Cc1ccc(F)cc1)N1CCCCC1c1ccn2ccnc2n1 (stereo not drawn) | -3.373
39 | CC(C)CC(=O)NS(=O)(=O)c1ccc(C#N)cc1C(F)(F)F | 112.6
40 | CC(C)CN1CCc2[nH]cnc2C12CCN(C(=O)c1ccnn1C)CC2 | -2.92
41 | O=C(Cc1ccccc1)N1CC[C@@H]2CNS(=O)(=O)[C@@H]2CC1 | -4.028
42 | CC(NCc1ccncc1)c1cc(F)ccc1N1CCN(C)CC1 (stereo not drawn) | -0.924
43 | Cc1nccn1CC1CCCN1CCCc1nc(-c2cccs2)no1 (stereo not drawn) | 8.035
44 | Cc1nc(C2CCCN2C(=O)c2cnns2)no1 (stereo not drawn) | -16.56
45 | CC(C)N(C)CCCNC(=O)c1cnn(C(C)(C)C)c1C(F)(F)F | 5.452
46 | CCc1noc(CN(C)Cc2ccc(N3CCCCC3)cc2)n1 | 6.491
47 | C[C@]1(O)CN(Cc2ncccc2F)CC[C@@H]1Oc1cccc(F)c1 | 113.6
48 | Cc1ccc2c(c1)nc1n2[C@@H](CNC(=O)c2cccnc2)COC1 | -3.716
